Our source for the IC50 values is PubChem BioAssay AID2496 (Sanford-Burnham Center for Chemical Genomics, 2010).

A number with no mark means an inactive call. The source made the active and inactive calls. Cut-off read from the data, not from the text of the source: active = IC50 below about 40 µM; inactive = the rest.

Usually IC50 stands for the concentration at which inhibition is half-maximal.

The nature of the assay: compound optical interference in time-resolved FRET – biochemical, fluorescence ratio, artefact control, SAR follow-up (AID 2496). The conditions noted are these: HTRF spectral interference counter-screen. In general terms: Time-resolved FRET reads energy transfer from a long-lived donor to a nearby acceptor.
Consider `Cc1ccc(/C=C/C(=O)NCc2ccc(S(N)(=O)=O)cc2)o1`, for which the IC50 was above 50 µM.

For the molecule `O=C(COC(=O)c1c2c(nc3ccccc13)/C(=C/c1ccco1)CC2)NC1CCCC1`, the half-inhibitory concentration (IC50) is 4.42 µM (active). For the molecule `O=C(Nc1ccc2nc(-c3ccco3)c(-c3ccco3)nc2c1)N1CCOCC1`, the IC50 was 7.32 µM (active). To `O=C(CSc1ccc(Cl)cc1)Nc1cccc(-c2nc3ccccc3[nH]2)c1` belongs 12.8 µM (active); to `COc1ccc(NC(=O)c2cc(-c3ccco3)nc3ccccc23)cc1S(=O)(=O)N1CCOCC1`, 37.2 µM (active).

With `CCCc1ccc(/C=C2\C(=O)c3ccccc3C(O)=C2C(=O)OCC)cc1`, the IC50 is above 50 µM. To `CCOC(=O)N1CCN(C(=O)c2ccc3nc(-c4ccco4)c(-c4ccco4)nc3c2)CC1` belongs 6.55 µM (active). The same measure for `CN(CCC#N)C(=O)COC(=O)c1c2c(nc3ccccc13)/C(=C/c1ccco1)CC2`: 8.9 µM (active); for `CCN(CC)CCNC(=O)c1cc(-c2ccco2)nc2ccccc12`: 19.8 µM (active); for `CC(=O)NS(=O)(=O)c1ccc(NC(=O)/C=C/c2ccc(C)o2)cc1`: above 50 µM. For the molecule `CCNC(=O)COC(=O)c1cc(-c2ccco2)nc2ccccc12`, the IC50 was above 50 µM.

Regarding `Nc1ccc(-c2nc3c(Cl)c(N)ccc3[nH]2)cc1`, the IC50 was 5.59 µM (active).

With `Nc1ncnc2oc(-c3ccco3)c(-c3ccco3)c12`, the IC50 was above 50 µM. The same measure for `O=C(NN=Cc1ccc(F)cc1)c1cc(-c2ccco2)nc2ccccc12`: above 50 µM; for `CCOC(=O)c1sc2nc(-c3ccco3)c3c(c2c1N)CC(C)(C)OC3`: above 50 µM; for `Nc1c(C(=O)NC2CC2)sc2nc3c(c(-c4ccco4)c12)CC/C3=C/c1ccco1`: 2.98 µM (active).

As to `COc1ccc(CCNC(=O)c2cc(-c3ccco3)nc3ccccc23)cc1`, the IC50 is 15 µM (active). The same measure for `CN(C(=O)COC(=O)c1cc(-c2ccco2)nc2ccccc12)C1CCS(=O)(=O)C1` (configuration not stated): 26.6 µM (active); for `Cc1ccc(S(=O)(=O)N(C)C)cc1NC(=O)c1cc(-c2ccco2)nc2ccccc12`: above 50 µM; for `CC(/C=C/c1ccco1)=NNC(=O)c1cccnc1`: above 50 µM. `Cc1ccc(/C=C/C(=O)N2CCN(c3ncccn3)CC2)o1`: the IC50 was above 50 µM. The same measure for `CCN(CC)C(=O)COC(=O)c1cc(-c2ccco2)nc2ccccc12`: 16.4 µM (active); for `CC(=O)Oc1ccc(N2C(=O)C3C(C2=O)C2(C)C=CC3(C)O2)cc1` (configuration not stated): 2.86 µM (active). The same measure for `CCCCc1ccc(/C=C2\C(=O)c3ccccc3C(O)=C2C(=O)OCC)cc1`: 4.14 µM (active); for `O=C(NC1CCCC1)c1ccc2nc(-c3ccco3)c(-c3ccco3)nc2c1`: above 50 µM; for `CNc1nc(-c2ccccc2)[n+](-c2ccc(C)cc2)s1`: above 50 µM. To `CC(/C=C/c1ccco1)=NNC(=O)c1cc(C)[nH]n1` belongs above 50 µM.
